Out of some 310,000 compounds screened, about 14,000 (4.5%) showed an effect of 50% or more. The effect is printed as a negative number. This is one part of a sample in which strong results are shown more often than they occur.
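Further: peak tail current of the secondary pulse compared with the same well before compound.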

Chain of human ether-à-go-go-related gene (hERG) potassium channel (Q12809 whole entry, looked up): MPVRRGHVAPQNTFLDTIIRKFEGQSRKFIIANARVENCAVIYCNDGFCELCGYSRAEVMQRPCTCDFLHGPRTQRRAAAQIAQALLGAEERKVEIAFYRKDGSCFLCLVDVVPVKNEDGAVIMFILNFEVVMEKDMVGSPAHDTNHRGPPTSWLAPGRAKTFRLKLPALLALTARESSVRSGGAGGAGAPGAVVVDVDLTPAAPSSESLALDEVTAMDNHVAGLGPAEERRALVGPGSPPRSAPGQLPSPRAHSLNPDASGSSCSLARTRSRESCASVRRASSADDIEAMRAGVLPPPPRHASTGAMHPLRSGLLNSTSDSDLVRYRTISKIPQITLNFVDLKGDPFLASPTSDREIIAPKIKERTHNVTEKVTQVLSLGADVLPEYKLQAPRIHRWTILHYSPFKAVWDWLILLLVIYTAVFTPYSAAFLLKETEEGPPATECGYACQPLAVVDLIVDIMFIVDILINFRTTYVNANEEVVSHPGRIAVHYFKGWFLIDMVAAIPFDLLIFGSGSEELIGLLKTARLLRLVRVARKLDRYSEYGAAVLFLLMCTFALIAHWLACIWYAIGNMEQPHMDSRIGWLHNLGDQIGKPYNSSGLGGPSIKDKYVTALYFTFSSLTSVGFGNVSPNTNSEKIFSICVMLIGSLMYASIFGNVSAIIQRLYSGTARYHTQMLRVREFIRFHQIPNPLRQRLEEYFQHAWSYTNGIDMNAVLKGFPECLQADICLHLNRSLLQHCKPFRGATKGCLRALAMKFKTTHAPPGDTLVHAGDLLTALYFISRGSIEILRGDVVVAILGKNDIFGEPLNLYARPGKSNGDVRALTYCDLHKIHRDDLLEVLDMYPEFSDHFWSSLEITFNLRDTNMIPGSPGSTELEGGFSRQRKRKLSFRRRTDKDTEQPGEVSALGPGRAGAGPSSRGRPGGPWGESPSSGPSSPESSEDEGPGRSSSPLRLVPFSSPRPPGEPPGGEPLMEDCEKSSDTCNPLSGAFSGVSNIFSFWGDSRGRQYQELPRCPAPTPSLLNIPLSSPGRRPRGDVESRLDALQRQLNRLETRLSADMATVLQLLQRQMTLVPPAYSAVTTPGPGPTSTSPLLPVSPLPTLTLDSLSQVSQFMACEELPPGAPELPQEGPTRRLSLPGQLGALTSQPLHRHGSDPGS

The target of the experiment is human ether-à-go-go-related gene (hERG) potassium channel (human, UniProt Q12809). Nature of the experiment: primary screen, population patch clamp on CHO cells stably expressing hERG; higher = less effect of the substance. The protocol:
Briefly, Chinese hamster ovary (CHO) cells stably expressing the hERG channel were dislodged from tissue culture flasks and dispensed into PPC plates. […] During the recording, background leak currents were estimated by a 100 ms step to -80 mV from an initial holding potential of -70 mV and subtracted from the subsequent current measurement. The campaign was conducted in two phases using slight differences in recording protocol. In the first phase, the initial voltage pulse used a 100 ms step to -30 mV from a holding potential of -70 mV, a 2 s conditioning step to +25 mV, and a 2 s test step to -30 mV. During the second phase of the screen, the potential during the conditioning step was raised to +45 mV. In both phases of the campaign, a secondary voltage pulse was applied using the same parameters as the second phase initial pulse. The initial and secondary pulses were applied in the absence of compound, and upon application of 1 μM and 10 μM test concentrations. […]
For `CCOC(=O)CSC1=N/C(=C\c2cc(OC)c(OC)c(OC)c2)C(=O)N1C`, the “hERG current change (%, negative = inhibition) at 10uM” value came to -7.36%.

Consider `COC(=O)[C@H](CCSC)NC(=O)NC1CCN(Cc2ccccc2)CC1`, for which the “hERG current change (%, negative = inhibition) at 10uM” value is given as -12.9%.

Take `Cc1ccccc1CSCc1ccc(C(=O)NCCCN2CCOCC2)o1`: the “hERG current change (%, negative = inhibition) at 10uM” value was -47.6%.

With `N#CC(C#N)=C1C=CC=CN1/C(=C\c1ccco1)C(=O)c1ccccc1`, the “hERG current change (%, negative = inhibition) at 10uM” value is listed as -57.8%.

As to `CCCCOc1cccc(C(=O)N(Cc2ccccc2)C2CCS(=O)(=O)C2)c1` (stereo not drawn), the “hERG current change (%, negative = inhibition) at 10uM” value is -14.2%.

As for `CCCCc1nc2c(C)c(N)cnc2n1Cc1cccc([N+](=O)[O-])c1`, the “hERG current change (%, negative = inhibition) at 10uM” value is reported as -44.1%.

Take `CSCCC(NC(=O)COc1ccccc1)C(=O)N(C)Cc1cccc(F)c1` (stereo not drawn): the “hERG current change (%, negative = inhibition) at 10uM” value is -37.9%.

Turning to `CCOC(=O)N1CCN(c2ccnc3cc(Cl)ccc23)CC1`, the “hERG current change (%, negative = inhibition) at 10uM” value is listed as -66%.

For the molecule `O=C(CN1C(=O)NC2(CCCC2)C1=O)N1CCN(S(=O)(=O)c2ccccc2F)CC1`, the “hERG current change (%, negative = inhibition) at 10uM” value is on record as 22.3%.

In the case of `O=C(Nc1cccc(C(F)(F)F)c1)C(SCCO)c1ccccc1` (stereo not drawn), the “hERG current change (%, negative = inhibition) at 10uM” value amounted to -4.8%.

Regarding `CCCN(CCC)S(=O)(=O)c1ccc(NC(=O)C2CCCO2)cc1` (stereo not drawn), the “hERG current change (%, negative = inhibition) at 10uM” value is reported as -64.4%.

As to `CCN1CCN(CCCN(Cc2ccco2)C(=S)Nc2ccc(Cl)c(C)c2)CC1`, the “hERG current change (%, negative = inhibition) at 10uM” value is on record as -74.8%.

On to `Cc1cc2c(ncn2C)c(NS(=O)(=O)c2ccc(Cl)cc2)c1C`, for which the “hERG current change (%, negative = inhibition) at 10uM” value amounted to -1.18%.

With `CCCCCCn1c(O)c(C(C)=NC)c(=O)[nH]c1=O`, the “hERG current change (%, negative = inhibition) at 10uM” value is on record as 1.56%.

Turning to `CCC1(c2ccccc2)NC(=O)N(CC(=O)Nc2ccccc2N2CCCCC2)C1=O` (stereo not drawn), the “hERG current change (%, negative = inhibition) at 10uM” value is -15.8%.

For the molecule `CCN1C(=O)/C(=C/c2ccc(OC)c(OC)c2)N=C1SCC(=O)NCc1ccco1`, the “hERG current change (%, negative = inhibition) at 10uM” value is reported as -15.1%.

For the molecule `COCCn1c(SCC(=O)Nc2cc(OC)ccc2OC)nc2c(c1=O)SC(C)C2` (stereo not drawn), the “hERG current change (%, negative = inhibition) at 10uM” value is reported as -18.5%.

On to `C/C(=N\NC(=O)C1CCCN(S(=O)(=O)c2ccccc2)C1)c1ccccn1` (stereo not drawn), for which the “hERG current change (%, negative = inhibition) at 10uM” value is listed as -20.8%.

In the case of `Cc1nn(Cc2n[nH]c(=S)n2Cc2ccccc2)c(C)c1Cl`, the “hERG current change (%, negative = inhibition) at 10uM” value came to 14%.

For the molecule `COc1ccc(CCNC(=O)C2CCN(S(=O)(=O)c3cnc[nH]3)CC2)cc1OC`, the “hERG current change (%, negative = inhibition) at 10uM” value is 13.7%.

On to `CN(Cc1ccccc1)C(=O)COC(=O)c1ccccc1Nc1ccccc1`, for which the “hERG current change (%, negative = inhibition) at 10uM” value is 13%.

For the molecule `O=C(c1cccc(F)c1)N1CCN(c2ccc([N+](=O)[O-])c3cccnc23)CC1`, the “hERG current change (%, negative = inhibition) at 10uM” value is listed as -66.1%.

With `COCCN(CC1CCCN(C2Cc3ccccc3C2)C1)C(=O)c1ccc(C(C)=O)cc1` (stereo not drawn), the “hERG current change (%, negative = inhibition) at 10uM” value is -78.6%.

For `COc1ccccc1CCNCc1ccc(OC)c(OC)c1OC.O=C(O)C(=O)O`, the “hERG current change (%, negative = inhibition) at 10uM” value is on record as 15.5%.

With `O=C(N/C(=C\c1ccc(Br)cc1)C(=O)N1CCOCC1)c1ccccc1Cl`, the “hERG current change (%, negative = inhibition) at 10uM” value is given as -2.31%.

With `CCCCN(C(=O)c1ccc(Cl)cc1)C1CC2CCC(C1)N2C.Cl` (stereo not drawn), the “hERG current change (%, negative = inhibition) at 10uM” value is given as -47.4%.

`COC(=O)c1c(C(=O)OC)c(-c2ccc(OC)cc2)n2c1CS(=O)C2` (stereo not drawn): the “hERG current change (%, negative = inhibition) at 10uM” value was 10.1%.

Consider `Cc1cc(O)c(C2=Nc3ccccc3SC(c3ccc(Cl)cc3)C2)c(=O)o1` (stereo not drawn), for which the “hERG current change (%, negative = inhibition) at 10uM” value is listed as 19.4%.

Consider `CCOC(=O)C1(CCOc2ccccc2)CCN(CC=C(C)C)CC1`, for which the “hERG current change (%, negative = inhibition) at 10uM” value is reported as -50.2%.

For the molecule `COc1ccc(CC(=O)NCC2CCCN(Cc3ccc(OC(F)(F)F)cc3)C2)cc1` (stereo not drawn), the “hERG current change (%, negative = inhibition) at 10uM” value is -63.7%.

For the molecule `CCOC(=O)c1c(C)n(C)c2ccc(O)c(CN(C)C)c12.O=C(O)C(=O)O`, the “hERG current change (%, negative = inhibition) at 10uM” value is -6.82%.

For the molecule `COc1ccc(-c2nnc(SCC(=O)c3cccs3)o2)cc1`, the “hERG current change (%, negative = inhibition) at 10uM” value is -8.4%.

As to `CN(C)c1ccc(N2C(=NC(=O)C3CCCO3)SC3CS(=O)(=O)CC32)cc1` (stereo not drawn), the “hERG current change (%, negative = inhibition) at 10uM” value turned out to be 11.1%.

As to `COc1ccc(/C(C)=N/Nc2ccc(F)cc2F)c(O)c1`, the “hERG current change (%, negative = inhibition) at 10uM” value is 6.58%.

For the molecule `CCn1cc(CN2CCC(n3nccc3NC(=O)C3CCCC3)CC2)cn1`, the “hERG current change (%, negative = inhibition) at 10uM” value was -6.15%.

As to `CCN(CC(=O)NCc1cccs1)S(=O)(=O)c1ccc(C(C)C)cc1`, the “hERG current change (%, negative = inhibition) at 10uM” value is given as -53.3%.

As for `O=C(Nc1c2c(nn1-c1ccccc1)CS(=O)C2)c1ccco1` (stereo not drawn), the “hERG current change (%, negative = inhibition) at 10uM” value is listed as 7.5%.

Regarding `O=C(N/N=C1\CCS(=O)(=O)c2ccc(F)cc21)c1ccc([N+](=O)[O-])cc1`, the “hERG current change (%, negative = inhibition) at 10uM” value is reported as -19.6%.

`Cc1nnc(NC(=O)CN2CCN(Cc3ccc(F)cc3Cl)CC2)s1`: the “hERG current change (%, negative = inhibition) at 10uM” value is on record as 8.45%.

As for `O=c1ccnc(Nc2ccc(Cl)cc2)[nH]1`, the “hERG current change (%, negative = inhibition) at 10uM” value is -10.3%.

As to `Cc1ccc(-n2c(CC#N)n[nH]c2=S)c(C)c1`, the “hERG current change (%, negative = inhibition) at 10uM” value is listed as 3.3%.

With `CC(=O)c1cccc(NC(=O)CCOc2ccccc2)c1`, the “hERG current change (%, negative = inhibition) at 10uM” value was found to be 6.88%.

`Fc1ccc(CNCc2cccc(Br)c2)cc1`: the “hERG current change (%, negative = inhibition) at 10uM” value was 13.9%.

On to `CCC(=O)Nc1nnc(S(=O)(=O)N2CCCC2)s1`, for which the “hERG current change (%, negative = inhibition) at 10uM” value was 8.85%.

Turning to `Cc1cc2nc(-c3ccc(SCC(=O)N4CCN(C(=O)c5ccco5)CC4)nc3)[nH]c2cc1C`, the “hERG current change (%, negative = inhibition) at 10uM” value is on record as 2.64%.

Regarding `Cc1ccccc1NC(=S)/C(=C(\[O-])c1ccc(C)c([N+](=O)[O-])c1)[n+]1ccccc1`, the “hERG current change (%, negative = inhibition) at 10uM” value stood at -1.7%.

For the molecule `N/C(=N\O)c1ccc(Oc2ccccc2Cl)c([N+](=O)[O-])c1`, the “hERG current change (%, negative = inhibition) at 10uM” value stood at -9.72%.

`COc1ccccc1NC(=O)Nc1nc(CC(=O)NCc2cccnc2)cs1`: the “hERG current change (%, negative = inhibition) at 10uM” value is recorded as -13.3%.

For the origin of these results see PMC4336329 (PLoS ONE, 2015).
